Most compounds without a hit are left out; they make up all but 2.7% or so of the library.
GLP1R inv ag: acts as inverse agonist at human GLP-1 receptor | AID 624417 | HEK293 GLP-1R CRE-luciferase, luminescence, 24 h; GLP-1R form is constitutively active | 410,000 compounds, 1.6% hits | P43220 | Potency, µM (highest dose often 38.3 µM), usual class: inhibitors; note: nearly all actives have a fitted effect of over 55% in size
Target sequence (P43220 whole entry, looked up): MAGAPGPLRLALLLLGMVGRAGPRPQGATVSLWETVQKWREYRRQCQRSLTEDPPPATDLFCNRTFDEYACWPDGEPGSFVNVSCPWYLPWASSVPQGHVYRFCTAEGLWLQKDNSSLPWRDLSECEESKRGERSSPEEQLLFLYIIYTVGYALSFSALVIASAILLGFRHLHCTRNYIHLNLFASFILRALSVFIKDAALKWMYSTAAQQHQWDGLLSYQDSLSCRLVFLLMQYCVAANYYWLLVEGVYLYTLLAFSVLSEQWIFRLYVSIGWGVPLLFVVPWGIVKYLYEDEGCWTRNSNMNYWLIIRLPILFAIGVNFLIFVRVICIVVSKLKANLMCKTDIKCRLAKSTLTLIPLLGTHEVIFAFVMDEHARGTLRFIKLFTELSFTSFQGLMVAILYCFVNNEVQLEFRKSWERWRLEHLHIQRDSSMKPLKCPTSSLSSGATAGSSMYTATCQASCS
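Cells are plated, allowed 12 hours at 37 deg C, then treated with compounds for 24 hr before luciferase detection reagent is added and luminescence is read after 12 min at room temperature. The HEK293 line carries constitutively active GLP-1R with a cAMP-responsive reporter.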
GLP-1R agonist: GLP-1 receptor (human) agonism. P43220. HEK293 GLP-1R CRE-luciferase, luminescence, 4-6 h; cells express a hypersensitive GLP-1R form. Potency, µM (highest dose often 45.6 µM), hits mostly activators. 380,000 compounds, 0.007% hits. AID 624172
HEK293 tox: cytotoxicity counter-screen for GLP-1 receptor inverse agonists | 410,000 compounds, 0.13% hits | Potency, µM (top dose mostly 38.3 µM), hits mostly inhibitors | AID 624418 | HEK293 cAMP-luciferase reporter cells, luminescence, 24 h;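 note: loss of luciferase light is scored as toxicity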
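MLSMR compounds, 24 hr on cells at 37 deg C/5% CO2; luminescence after luciferase reagent (12 min RT). Inhibition counted as the undesired cytotoxic outcome.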
BRCA1 expr act: increases BRCA1 expression | MCF7-BRCA1-FFLuc reporter, luminescence, 48 h; response scale: scaled: vehicle 0%, 10 µM genistein 100% | Potency, µM (titrated, usually from 46.1 µM), usual class: activators | 380,000 compounds, 1.1% hits; note: nearly all actives have a fitted effect of over 80% in size
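Cells: MCF7-BRCA1-FFLuc, 2000/well. Exposure: 48 h, 37 °C, 5% CO2. Read: luminescence, 15 min post-substrate. Controls: genistein 10 microM (maximal activation), DMSO (neutral).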
a7 integrin act: integrin-mediated muscular dystrophy alleviation activation; alpha7betagal myoblasts, beta-gal FDG fluorescence, 48 h; Potency, µM (titrated, usually from 38.3 µM), actives largely listed as activators; 350,000 compounds, 0.064% hits; AID 624291; note: nearly all actives have a fitted effect of over 60% in size
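alpha7betagal+/- myoblasts (passage 13, 250/well) treated 48 h at 37C with compounds at 1:260 dilution of DMSO stock. Lysed, then beta-galactosidase activity read as FDG fluorescence (ex 480/em 540) after 30 min, with pre-read for autofluorescence.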
A number is an active result; - = inactive; ? = inconclusive; . = not tested or not shown; [ ] = remark or other dose. Calls come from the whole dose curve; as a rule, active = well fitted curve in the direction sought with a large enough effect; inconclusive = small, poorly fitted or top-dose-only effect, or another doubt; inactive = no such curve, though single readings can be large; an effect the other way counts as inactive or inconclusive.

SMILES	GLP1R inv ag	GLP-1R agonist	HEK293 tox	BRCA1 expr act	a7 integrin act
Cc1ccccc1OP(N)(=O)Oc1ccccc1C	-	-	-	-	-
CCCCCCOc1ccc(CN2CCN(CCO)CC2)cc1	2.51µM	-	-	-	-
O=C(NCC1=C(c2cccc3ccccc23)C[C@@H]2CC[C@H]1N2Cc1ccco1)c1ccc([N+](=O)[O-])cc1	3.55µM	-	-	-	-
[Cl-].[Cl-].[Hg+2]	.	-	.	.	.
CCN(C(=O)COC(=O)Cc1ccccc1)c1c(N)n(Cc2ccccc2)c(=O)[nH]c1=O	-	-	-	-	?
C=C1C(=O)OC2CC1C(O)CC(C)=CCCC(C)=CC(O)CC2C (centres undefined)	2.24µM	-	?	-	-
Oc1ccc2c3c1O[C@H]1[C@@H](O)C=CC4[C@@H](C2)NCC[C@@]341 (some centres undefined)	.	-	.	.	.
CC1CCC(C(C)C)C(OC(=O)Cn2c(-c3ccccc3)[n+](C)c3ccccc32)C1 (centres undefined)	?	-	8.91µM	-	-
C[C@]12CC[C@H](N)CC1=CCC1C2CC[C@@]2(C)C1CC[C@@H]2O (some centres undefined)	?	-	?	-	-
CC(Nc1cc(C)cc(C)c1)=[N+](C)CCNS(=O)(=O)c1ccc(Cl)cc1	?	-	-	-	-
Cc1ccc(NC(=O)c2snnc2C)cc1Cl	-	-	-	-	-
CC(=O)NC(CCc1ccc(Cl)c(Cl)c1)c1cccc(O)c(=O)c1 (centres undefined)	?	-	?	-	-
C[C@H](CO)N1C[C@H](C)[C@@H](CN(C)S(=O)(=O)c2cccs2)Oc2ccc(NC(=O)Nc3ccc(C(F)(F)F)cc3)cc2C1=O	8.91µM	-	?	-	-
COc1ccccc1S(=O)(=O)N(C)C[C@@H]1Oc2cc(C#CCC(C)C)ccc2S(=O)(=O)N([C@H](C)CO)C[C@@H]1C	?	-	-	-	-
COc1cc(C2c3cc4c(cc3OC(NCCc3ccccc3)C2C)OCO4)cc(OC)c1OC (centres undefined)	?	-	?	-	-
CCC1C(c2ccccc2)N(C)C(c2ccccc2)CC1(O)c1ccccc1 (centres undefined)	2.51µM	-	?	-	-
CCCCC[C@H]1CCCCC[C@H](O)C[C@H](O)[C@@H](O)/C=C/C(=O)O1	-	-	-	-	.
CS(=O)(=O)c1ccc(C2=C(CNC(=O)c3ccc([N+](=O)[O-])cc3)[C@H]3CC[C@@H](C2)N3CCOc2ccccc2)cc1	10µM	-	?	-	-
CCOC(=O)C1(c2ccccc2)CCN(CCC(=O)Nc2ccc(OC)cc2)CC1	?	-	-	-	-
O=c1c2cc(NC(=S)NCCCN3CCC(Cc4ccccc4)CC3)ccc2nc2n1CCCCC2	2.24µM	-	?	-	-
CC(C)n1c(/C=C/[C@H](O)C[C@H](O)CC(=O)O)c(-c2ccc(F)cc2)c2ccccc21	3.16µM	-	-	-	-
Cc1ccc(SCCNC(=O)c2cccc([N+](=O)[O-])c2C)cc1	?	-	-	-	-[1.53 µM]
CCc1ccc(-c2nc(CN3CCCC(C(=O)N4CCN(c5cc(Cl)ccc5C)CC4)C3)c(C)o2)cc1 (centres undefined)	4.47µM	.	?	.	.
CCOc1cc(/C=C2\SC(=S)N(NC(=O)c3cccnc3)C2=O)ccc1O	-	-	11.2µM	-	-
CCN(CC)S(=O)(=O)c1ccc(C)c(NCC(=O)Nc2ccc(C#N)c(Cl)c2)c1	5.62µM	-	-	-	-
SMILES	GLP1R inv ag	GLP-1R agonist	HEK293 tox	BRCA1 expr act	a7 integrin act
Cc1cccc(NC(=O)Oc2ccc(Cl)c3cccnc23)c1	10µM	-	?	-	-
C[C@]12CC[C@@H](O)CC1=CCC1C2CC[C@@]2(C)C1CC[C@@H]2N (some centres undefined)	11.2µM	-	-	-	-
CC1=NNC(=O)/C1=C\c1cn(-c2ccccc2)nc1-c1ccccc1	?	-	?	-	-
Cc1ccc(NC(=O)N(Cc2ccc3c(c2)OCO3)C2CCN(Cc3ccccc3)CC2)cc1Cl	12.6µM	.	-	.	.
FC(F)(F)c1ccc(NC(=S)NCc2ccccc2)cc1	?	-	?	-	-
CCC(C)NCCOCCOc1ccc(Cl)c2ccccc12 (centres undefined)	1.58µM	-	?	-	-
Cc1cccc(Nc2nc(NCc3ccco3)c3ccccc3n2)c1	2.24µM	-	?	-	-
O=[N+]([O-])c1cc(C(F)(F)F)c(Cl)c([N+](=O)[O-])c1Nc1ncc(C(F)(F)F)cc1Cl	.	.	.	-	.
COc1ccc(C(=O)C(CN2CCOCC2)c2ccccc2)cc1F (centres undefined)	-	-	?	-	-
O=C(c1cc2ccccn2n1)N1CCN(Cc2ccccc2)CC1	-	-	-	10µM	-
O=P(NC(c1ccccc1)c1ccccc1)(Oc1ccccc1)Oc1ccccc1	-	-	-	-	-
COc1ccc(CNC(=O)Cn2c(SCC(=O)Nc3ccc(C)c(C)c3)nc3ccccc32)cc1	?	.	-	.	.
CC(C)c1ccc(NC(=O)C2CCC(CNS(=O)(=O)c3ccc4c(c3)CCCC(=O)N4)CC2)cc1 (centres undefined)	?	.	-	-	.
COc1ccc(-n2nc(C(=O)NCC(=O)N3CCC4(CC3)OCCO4)c3ccccc3c2=O)cc1OC	-	-	-	10µM	-
CCOC(=O)[C@]12Cc3ccc(C)cc3[C@H]1N(C1CCCCC1)C(=O)c1cc(OC)ccc12	?	-	11.2µM	-	.
CN1CC[C@]23c4c5ccc(O)c4OC2C(O)CCC3[C@H]1C5 (some centres undefined)	.	-	.	.	.
C#C[C@]1(OC(=O)CCCCCC)CC[C@H]2C3CCC4=CC(=O)CC[C@@H]4[C@H]3CC[C@@]21C (some centres undefined)	.	-	.	.	.
C=C1C(=O)[C@@]23C[C@H]4[C@@H]5[C@@]6(C)CCC[C@@]57[C@@H]2[C@@H](O)[C@@H]1C[C@H]3[C@H]7N4C6	8.91µM	-	?	-	-
CCOc1ccc(/C=C/c2nc(C#N)c(NCc3ccccc3)o2)cc1	?	.	-	.	.
COc1cc(Cl)c(C)cc1NC(=O)CCCn1c(=O)oc2ccccc21	?	-	-	-	-
c1ccc(COc2ncnc3c2ncn3CCCN2CCN(Cc3cccc4ccccc34)CC2)cc1	3.55µM	-	?	-	-
COc1ccc(S(=O)(=O)N2CCN(C/C=C/c3ccccc3)CC2)cc1F	?	-	-	-	?
CC(C)CCOP(=O)(c1ccc(N(C)C)cc1)C(O)c1ccc(Cl)cc1Cl (centres undefined)	6.31µM	-	?	-	-
[Hg+][c]1ccccc1	.	-	.	-	.
Cn1c(O)c(C=Nc2ccccc2)c(=O)n(C)c1=O	-	-	-	-	?
COC(=O)C1(C(=O)OC)C[C@H](c2ccc(OC)cc2)N(Cc2ccccc2OC)[C@@H]1c1ccccc1	?	.	-	.	.

Assay outcomes (PubChem BioAssay)
